PubChem BioAssay (Tox21)
Records with an inconclusive call do not appear. Active and inactive are the calls of the source. Unless noted, calls follow the shape of the dose curve; as a rule, active = well fitted curve in the direction sought with a large enough effect in the repeat runs; inconclusive = weak or mixed curves; inactive = no such curve, though single readings can be large; an effect the other way counts as inactive or inconclusive.

Legend:
[1] = target: Thyrotropin receptor (Homo sapiens) (UniProt P16473); test: qHTS assay to identify small molecule agonists of the thyroid stimulating hormone receptor (TSHR) signaling pathway (AID 1224843; calls by dose curve; also: nearly all actives have a fitted effect of over 45% in size)
Chain of Thyrotropin receptor (Homo sapiens) (P16473 whole entry, looked up): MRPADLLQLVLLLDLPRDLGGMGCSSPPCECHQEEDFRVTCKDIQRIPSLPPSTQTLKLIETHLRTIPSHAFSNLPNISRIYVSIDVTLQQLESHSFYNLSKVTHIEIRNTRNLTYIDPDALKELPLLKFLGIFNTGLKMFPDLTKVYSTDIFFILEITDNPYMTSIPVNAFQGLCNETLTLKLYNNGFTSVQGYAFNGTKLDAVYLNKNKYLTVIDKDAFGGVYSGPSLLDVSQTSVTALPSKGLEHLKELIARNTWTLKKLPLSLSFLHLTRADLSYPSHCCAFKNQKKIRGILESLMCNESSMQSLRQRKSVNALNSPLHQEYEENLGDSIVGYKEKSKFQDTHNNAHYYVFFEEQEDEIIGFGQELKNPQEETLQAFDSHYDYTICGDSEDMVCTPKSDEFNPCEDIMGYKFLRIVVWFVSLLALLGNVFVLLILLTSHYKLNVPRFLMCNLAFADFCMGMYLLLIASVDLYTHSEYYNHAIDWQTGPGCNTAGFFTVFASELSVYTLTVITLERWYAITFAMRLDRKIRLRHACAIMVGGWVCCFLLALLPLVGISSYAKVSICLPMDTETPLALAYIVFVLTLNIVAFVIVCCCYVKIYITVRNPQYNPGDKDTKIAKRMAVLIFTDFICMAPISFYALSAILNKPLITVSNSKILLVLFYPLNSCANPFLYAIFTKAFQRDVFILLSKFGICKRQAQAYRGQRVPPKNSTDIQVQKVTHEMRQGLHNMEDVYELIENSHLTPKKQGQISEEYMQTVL
Outline: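 Agonist activity read as cAMP rise via d2/cryptate HTRF competition, 1 h room-temperature detection, in HEK293 cells expressing TSHR. Fifteen-point titrations, each run in triplicate, with a 30 min room-temperature incubation beforehand.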

[2] = qHTS assay to identify small molecule agonists of the hypoxia (HIF-1) signaling pathway - cell viability counter screen (AID 1224844; calls by dose curve; also: nearly all actives have a fitted effect of over 50% in size)
Outline: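 HRE-bla ME-180; 0.5% dFBS; cpd 17 h, 37C, 5% CO2; CellTiter-Glo lum., 30 min RT, post-FRET read, same wells.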

[3] = qHTS assay to identify small molecule agonists of H2AX (AID 1224845; active = well fitted activation curve with a large enough effect in the signal ratio in the repeat runs, not every such curve was filed as active; the % refers to the signal ratio)
Outline: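 Phospho-H2AX Ser139 measured by HTRF (ex 320 nm; em 665 and 620 nm) after 24 hr antibody incubation. Compounds, 15 concentrations, 0.76% DMSO, were applied to CHO-K1 cells for 3hr at 37C before lysis.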

[4] = qHTS assay to identify small molecule agonists of H2AX - cell viability counter screen (AID 1224847; calls by dose curve; also: top concentration of the series differs between compounds; nearly all actives have a fitted effect of over 30% in size)
Outline: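 We seed wild-type CHO-K1 cells overnight, treat them for 3 hr at 37C with compounds in 15-concentration series, and quantify remaining viability by CellTiter-Glo luminescence.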

[5] = qHTS RealTime-Glo MT Cell Viability Assay in HepG2 cells - 24 hour (AID 1224867); also: nearly all actives have a fitted effect of over 50% in size
Outline: (§1)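 Compound treatment began 5 h after plating HepG2 cells (600/well) with NanoLuc luciferase and prosubstrate. Plates stayed at 37 C for 40 h; luminescence was captured at six time points, 0 h through 40 h.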

[6] = qHTS RealTime-Glo MT Cell Viability Assay in HEK293 cells - 32 hour (AID 1224868); also: top concentration of the series differs between compounds; nearly all actives have a fitted effect of over 50% in size
Outline: (§2)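 Quantitative high-throughput screen of the Tox21 10K library in HEK293: cells and RealTime-Glo reagents plated together, compound added at 5 h, luminescence monitored through 40 h at 37 C.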

[7] = A CellTox Green Cytotoxicity Assay to monitor cytotoxicity in HEK293 cells - 0 hour (AID 1224869); also: nearly all actives have a fitted effect of over 50% in size
Outline: (§3)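 Tox21 screen in HEK293: membrane-impermeant cyanine dye fluoresces on binding dead-cell DNA; compound pinned 5 h post-seeding, plates held at 37 C, signal read repeatedly through 40 h.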

[8] = qHTS RealTime-Glo MT Cell Viability Assay in HepG2 cells - 40 hour (AID 1224870); also: nearly all actives have a fitted effect of over 50% in size
Outline: (§4)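 Real-time viability: cells seeded at 600 per well together with NanoLuc and cell-permeant prosubstrate, compounds added after 5 h incubation. Luminescence tracked at 0, 8, 16, 24, 32 and 40 h of exposure.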

[9] = A CellTox Green Cytotoxicity Assay to monitor cytotoxicity in HEK293 cells - 40 hour (AID 1224871); also: nearly all actives have a fitted effect of over 45% in size
Outline: as §3

[10] = qHTS RealTime-Glo MT Cell Viability Assay in HEK293 cells - 16 hour (AID 1224872)
Outline: as §2

[11] = qHTS RealTime-Glo MT Cell Viability Assay in HepG2 cells - 8 hour (AID 1224873); also: nearly all actives have a fitted effect of over 55% in size
Outline: as §4

[12] = qHTS RealTime-Glo MT Cell Viability Assay in HEK293 cells - 40 hour (AID 1224874); details: RealTime-Glo luminescence; max response: stronger effect = lower value; also: nearly all actives have a fitted effect of over 50% in size
Outline: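 HEK293 + NanoLuc + prosubstrate, 600 cells/well; 5 h, 37 C/5% CO2; compound 23 nL in DMSO by pintool; 37 C; luminescence read at 0, 8, 16, 24, 32 and 40 h time points.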

[13] = A CellTox Green Cytotoxicity Assay to monitor cytotoxicity in HEK293 cells - 24 hour (AID 1224875); also: nearly all actives have a fitted effect of over 45% in size
Outline: as §3

[14] = A CellTox Green Cytotoxicity Assay to monitor cytotoxicity in HepG2 cells - 16 hour (AID 1224876); also: nearly all actives have a fitted effect of over 45% in size
Outline: (§5)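 Measurements at 0, 8, 16, 24, 32 and 40 h of treatment captured CellTox Green fluorescence in HepG2 cells that had been co-plated with reagent and preincubated 5 h at 37 C/5% CO2.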

[15] = qHTS RealTime-Glo MT Cell Viability Assay in HepG2 cells - 32 hour (AID 1224877); also: nearly all actives have a fitted effect of over 55% in size
Outline: as §1

[16] = A CellTox Green Cytotoxicity Assay to monitor cytotoxicity in HepG2 cells - 24 hour (AID 1224878); also: nearly all actives have a fitted effect of over 45% in size
Outline: as §5

[17] = A CellTox Green Cytotoxicity Assay to monitor cytotoxicity in HepG2 cells - 40 hour (AID 1224879); also: nearly all actives have a fitted effect of over 40% in size
Outline: as §5

[18] = qHTS assay to identify small molecule antagonists of the estrogen related receptor (ERR) signaling pathway from Tox21 library (AID 1224848); also: nearly all actives have a fitted effect of over 50% in size
Outline: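 Luciferase luminescence (ONE-Glo, 30 min room temperature) was the read-out. Cells of the NTP-supplied ERR line, 2,000 per well, were given 6 h at 37 C before compound addition in DMSO and 18 h exposure at 37 C.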

[19] = qHTS assay to identify small molecule agonists of the estrogen related receptor (ERR) signaling pathway from Tox21 library (AID 1224849; calls by dose curve; also: nearly all actives have a fitted effect of over 15% in size); details: ERR reporter cell line, ONE-Glo luciferase, 18 h; at 92.4 µM (top of the series) unless noted
Outline: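 Tox21 compounds tested for ERR agonism in an NTP reporter cell line: 18 h treatment at 37 C, then ONE-Glo luminescence.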
% is scaled to controls: 0 for no effect and ±100 for the full control effect.

CCOP(=O)(CN(CCO)CCO)OCC
inactive: Potency [1] | Potency [2] | outcome [3] | Potency [4] | Potency [5] | Potency [6] | outcome [7] | Potency [8] | Potency [9] | Potency [10] | outcome [11] | max response [12] 1.2% | Potency [13] | Potency [14] | Potency [15] | Potency [16] | Potency [17]

COC(=O)[C@@H](N)CCCN/C(N)=N/[N+](=O)[O-]
inactive: Potency [1] | Potency [2] | outcome [3] | Potency [4] | Potency [5] | Potency [6] | outcome [7] | Potency [8] | Potency [9] | Potency [10] | outcome [11] | max response [12] 6.22% | Potency [13] | Potency [14] | Potency [15] | Potency [16] | Potency [17]

C=C1CC[C@@]2(O)[C@H]3Cc4ccc(O)c5c4[C@@]2(CCN3CC2CC2)[C@H]1O5
inactive: Potency [1] | Potency [2] | outcome [3] | Potency [4] | Potency [18] | activity change, positive = activation [19] 8.21% [at 42.5 µM] | Potency [5] | Potency [6] | outcome [7] | Potency [8] | Potency [10] | outcome [11] | max response [12] 9.06% | Potency [13] | Potency [14] | Potency [15] | Potency [16] | Potency [17]

C=C1C[C@@H]2[C@H](CC[C@]3(C)C(=O)CC[C@@H]23)[C@@]2(C)C=CC(=O)C=C12
inactive: Potency [1] | Potency [2] | outcome [3] | Potency [4] | activity change, positive = activation [19] -24.3% [at 42.5 µM] | Potency [5] | Potency [6] | outcome [7] | Potency [8] | Potency [9] | Potency [10] | outcome [11] | max response [12] 0.138% | Potency [13] | Potency [14] | Potency [15] | Potency [16] | Potency [17]

C=CCN1CC[C@]23CCCC[C@H]2[C@H]1Cc1ccc(O)cc13
inactive: Potency [1] | Potency [2] | outcome [3] | Potency [4] | Potency [18] | activity change, positive = activation [19] 5.12% [at 42.5 µM] | Potency [5] | Potency [6] | outcome [7] | Potency [8] | Potency [9] | Potency [10] | outcome [11] | max response [12] 1.5% | Potency [13] | Potency [14] | Potency [15] | Potency [16] | Potency [17]

CCNc1nc(NCC)nc(SC)n1
inactive: Potency [1] | Potency [2] | outcome [3] | Potency [4] | Potency [5] | outcome [7] | Potency [8] | Potency [9] | Potency [10] | outcome [11] | max response [12] -13.3% | Potency [13] | Potency [14] | Potency [15] | Potency [16] | Potency [17]

NC1(c2ccccc2)CCCCC1
inactive: Potency [1] | Potency [2] | outcome [3] | Potency [4] | Potency [5] | Potency [6] | outcome [7] | Potency [8] | Potency [9] | outcome [11] | max response [12] -3.55% | Potency [13] | Potency [14] | Potency [15] | Potency [16] | Potency [17]
